# In PubChem BioAssay:
# Inconclusive results are not listed. Active and inactive are the calls of the source. Cut-off read from the data, not from the text of the source, unless noted: active = inhibition above about 80%; inactive = the rest. Peptide text beside a SMILES is read from it.
# What was measured:
# [1] = target: ATP-dependent translocase ABCB1 (Homo sapiens) (UniProt P08183); assay: MDR1 (ABCB1) efflux transporter inhibition, cell-based (AID 377; in the data active = fluorescence slope change above about 50%); settings: MDR1-expressing cells, fluorescent substrate accumulation slope; stronger effect = higher value; concentration not given here
# Chain of ATP-dependent translocase ABCB1 (Homo sapiens) (P08183 whole entry, looked up): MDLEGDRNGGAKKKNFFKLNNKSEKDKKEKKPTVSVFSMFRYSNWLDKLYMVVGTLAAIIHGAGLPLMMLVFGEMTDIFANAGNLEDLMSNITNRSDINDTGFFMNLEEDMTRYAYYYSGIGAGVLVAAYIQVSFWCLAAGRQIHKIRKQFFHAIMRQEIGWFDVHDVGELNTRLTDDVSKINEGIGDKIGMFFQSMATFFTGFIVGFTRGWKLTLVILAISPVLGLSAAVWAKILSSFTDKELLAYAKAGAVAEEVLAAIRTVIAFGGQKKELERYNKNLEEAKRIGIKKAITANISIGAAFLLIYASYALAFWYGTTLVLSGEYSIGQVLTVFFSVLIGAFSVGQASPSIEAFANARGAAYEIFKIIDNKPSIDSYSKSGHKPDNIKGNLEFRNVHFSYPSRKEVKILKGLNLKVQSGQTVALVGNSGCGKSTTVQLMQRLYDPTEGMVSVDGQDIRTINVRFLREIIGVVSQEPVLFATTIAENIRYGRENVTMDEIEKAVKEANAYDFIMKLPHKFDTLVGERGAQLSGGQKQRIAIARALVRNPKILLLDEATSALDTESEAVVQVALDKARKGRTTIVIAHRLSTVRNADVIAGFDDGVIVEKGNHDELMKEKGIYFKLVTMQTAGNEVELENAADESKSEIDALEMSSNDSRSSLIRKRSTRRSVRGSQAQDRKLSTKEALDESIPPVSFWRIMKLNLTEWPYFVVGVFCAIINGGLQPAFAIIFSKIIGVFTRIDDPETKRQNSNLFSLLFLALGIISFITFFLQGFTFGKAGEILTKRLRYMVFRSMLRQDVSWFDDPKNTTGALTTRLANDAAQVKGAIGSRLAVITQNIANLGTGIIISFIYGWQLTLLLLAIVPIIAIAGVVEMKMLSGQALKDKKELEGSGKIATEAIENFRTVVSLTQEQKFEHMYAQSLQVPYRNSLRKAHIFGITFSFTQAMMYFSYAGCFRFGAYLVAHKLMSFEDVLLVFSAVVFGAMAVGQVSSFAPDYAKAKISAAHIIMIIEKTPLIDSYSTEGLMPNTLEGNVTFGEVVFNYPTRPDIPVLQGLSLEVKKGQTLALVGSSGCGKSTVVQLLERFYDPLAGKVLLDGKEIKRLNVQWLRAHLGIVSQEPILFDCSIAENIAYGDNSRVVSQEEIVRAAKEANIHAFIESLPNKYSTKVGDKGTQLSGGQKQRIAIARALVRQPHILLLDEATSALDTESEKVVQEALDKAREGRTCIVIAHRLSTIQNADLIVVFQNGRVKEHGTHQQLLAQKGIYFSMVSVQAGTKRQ
# [2] = protection against mutant huntingtin cytotoxicity, PC12 cells, LDH release (AID 1610); settings: PC12 mutant huntingtin toxicity, final LDH at 4 uM, stronger effect = lower value
# [3] = CRL2098 osteosarcoma cell growth inhibition, synergistic combos for chromothripsis tumors, BGB or cisplatin IC20 combos (AID 1671454); settings: CRL2098 osteosarcoma cells, drug combinations, stronger effect = higher value;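 note: cells exposed for 96 h before readout; 0% = vehicle DMSO and 100% = killing by high DMSO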
# [4] = HD-MB03 medulloblastoma cell growth inhibition, synergistic combos for chromothripsis tumors, BGB or cisplatin IC20 combos (AID 1671455; in the data active = inhibition above about 83%;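 note: 0% = vehicle DMSO and 100% = high DMSO as cytotoxic control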); settings: HD-MB03 medulloblastoma cells, stronger effect = higher value
# [5] = UWB1.289 ovarian carcinoma cell growth inhibition, synergistic combos for chromothripsis tumors, BGB or cisplatin combos (AID 1671456); settings: UWB1.289 ovarian carcinoma cells, stronger effect = higher value;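 note: cells exposed to compound for four days; 0% = vehicle DMSO and 100% = killing by high DMSO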
# [6] = LFS_MB_2R medulloblastoma cell growth inhibition, synergistic combos for chromothripsis tumors, cisplatin combos (AID 1671457); settings: LFS_MB_2R medulloblastoma cells, stronger effect = higher value;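 note: cells exposed to compound for four days before readout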
# [7] = UWB1.289_BRCA1 ovarian cancer growth, cell-based, BGB or cisplatin combinations (AID 1671459); settings: UWB1.289 BRCA1 ovarian carcinoma, drug combinations, stronger effect = higher value
# [8] = human astrocyte viability loss, single and combined drugs, cytotoxicity control for chromothriptic childhood tumor combination screen, cell-based, BGB or cisplatin IC20 combos (AID 1671460); settings: Human astrocytes, drug combinations, stronger effect = higher value;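 note: cells exposed to compounds for 96 hours before viability readout; 0% = vehicle and 100% = killing control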
# [9] = system: Aerobactin synthetase IucA (Klebsiella pneumoniae); assay: IucA aerobactin synthetase inhibitors, biochemical, Tocris library, absorbance (AID 1345561; call rule not given here;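 note: 100% = enzyme without compound and 0% = no enzyme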); settings: purified IucA enzyme assay, absorbance (OD) read-out; stronger effect = lower value;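 tested at 8 µM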
# [10] = modifiers of HSF1 nuclear foci, imaging, Selleck Cancer Library (AID 1347162; in the data active = plate-normalised HSF1 focus index below about 0.46); settings: human cells, at 10 µM; SSMD: measured here: HSF1 foci SSMD mean; cell count: measured here: cell number; plate-normalised HSF1 focus index: stronger effect = lower value
# [11] = inhibitors of Cryptococcus chitosan production, flow cytometry, Cibacron Brilliant Red staining (AID 1347148; call rule not given here;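 note: compound exposure lasted three days at 37 degrees C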); settings: Cryptococcus neoformans chitosan, stronger effect = lower value; at 10 µM unless noted
# [12] = target: Huntingtin (Homo sapiens) (UniProt P42858); assay: inhibitors of mutant Htt aggregation in vitro, dose response, QA1 (AID 1584); settings: in vitro mutant huntingtin aggregation assay; confirmation test; at 10 µM; stronger effect = lower value
# Chain of Huntingtin (Homo sapiens) (P42858 whole entry, looked up): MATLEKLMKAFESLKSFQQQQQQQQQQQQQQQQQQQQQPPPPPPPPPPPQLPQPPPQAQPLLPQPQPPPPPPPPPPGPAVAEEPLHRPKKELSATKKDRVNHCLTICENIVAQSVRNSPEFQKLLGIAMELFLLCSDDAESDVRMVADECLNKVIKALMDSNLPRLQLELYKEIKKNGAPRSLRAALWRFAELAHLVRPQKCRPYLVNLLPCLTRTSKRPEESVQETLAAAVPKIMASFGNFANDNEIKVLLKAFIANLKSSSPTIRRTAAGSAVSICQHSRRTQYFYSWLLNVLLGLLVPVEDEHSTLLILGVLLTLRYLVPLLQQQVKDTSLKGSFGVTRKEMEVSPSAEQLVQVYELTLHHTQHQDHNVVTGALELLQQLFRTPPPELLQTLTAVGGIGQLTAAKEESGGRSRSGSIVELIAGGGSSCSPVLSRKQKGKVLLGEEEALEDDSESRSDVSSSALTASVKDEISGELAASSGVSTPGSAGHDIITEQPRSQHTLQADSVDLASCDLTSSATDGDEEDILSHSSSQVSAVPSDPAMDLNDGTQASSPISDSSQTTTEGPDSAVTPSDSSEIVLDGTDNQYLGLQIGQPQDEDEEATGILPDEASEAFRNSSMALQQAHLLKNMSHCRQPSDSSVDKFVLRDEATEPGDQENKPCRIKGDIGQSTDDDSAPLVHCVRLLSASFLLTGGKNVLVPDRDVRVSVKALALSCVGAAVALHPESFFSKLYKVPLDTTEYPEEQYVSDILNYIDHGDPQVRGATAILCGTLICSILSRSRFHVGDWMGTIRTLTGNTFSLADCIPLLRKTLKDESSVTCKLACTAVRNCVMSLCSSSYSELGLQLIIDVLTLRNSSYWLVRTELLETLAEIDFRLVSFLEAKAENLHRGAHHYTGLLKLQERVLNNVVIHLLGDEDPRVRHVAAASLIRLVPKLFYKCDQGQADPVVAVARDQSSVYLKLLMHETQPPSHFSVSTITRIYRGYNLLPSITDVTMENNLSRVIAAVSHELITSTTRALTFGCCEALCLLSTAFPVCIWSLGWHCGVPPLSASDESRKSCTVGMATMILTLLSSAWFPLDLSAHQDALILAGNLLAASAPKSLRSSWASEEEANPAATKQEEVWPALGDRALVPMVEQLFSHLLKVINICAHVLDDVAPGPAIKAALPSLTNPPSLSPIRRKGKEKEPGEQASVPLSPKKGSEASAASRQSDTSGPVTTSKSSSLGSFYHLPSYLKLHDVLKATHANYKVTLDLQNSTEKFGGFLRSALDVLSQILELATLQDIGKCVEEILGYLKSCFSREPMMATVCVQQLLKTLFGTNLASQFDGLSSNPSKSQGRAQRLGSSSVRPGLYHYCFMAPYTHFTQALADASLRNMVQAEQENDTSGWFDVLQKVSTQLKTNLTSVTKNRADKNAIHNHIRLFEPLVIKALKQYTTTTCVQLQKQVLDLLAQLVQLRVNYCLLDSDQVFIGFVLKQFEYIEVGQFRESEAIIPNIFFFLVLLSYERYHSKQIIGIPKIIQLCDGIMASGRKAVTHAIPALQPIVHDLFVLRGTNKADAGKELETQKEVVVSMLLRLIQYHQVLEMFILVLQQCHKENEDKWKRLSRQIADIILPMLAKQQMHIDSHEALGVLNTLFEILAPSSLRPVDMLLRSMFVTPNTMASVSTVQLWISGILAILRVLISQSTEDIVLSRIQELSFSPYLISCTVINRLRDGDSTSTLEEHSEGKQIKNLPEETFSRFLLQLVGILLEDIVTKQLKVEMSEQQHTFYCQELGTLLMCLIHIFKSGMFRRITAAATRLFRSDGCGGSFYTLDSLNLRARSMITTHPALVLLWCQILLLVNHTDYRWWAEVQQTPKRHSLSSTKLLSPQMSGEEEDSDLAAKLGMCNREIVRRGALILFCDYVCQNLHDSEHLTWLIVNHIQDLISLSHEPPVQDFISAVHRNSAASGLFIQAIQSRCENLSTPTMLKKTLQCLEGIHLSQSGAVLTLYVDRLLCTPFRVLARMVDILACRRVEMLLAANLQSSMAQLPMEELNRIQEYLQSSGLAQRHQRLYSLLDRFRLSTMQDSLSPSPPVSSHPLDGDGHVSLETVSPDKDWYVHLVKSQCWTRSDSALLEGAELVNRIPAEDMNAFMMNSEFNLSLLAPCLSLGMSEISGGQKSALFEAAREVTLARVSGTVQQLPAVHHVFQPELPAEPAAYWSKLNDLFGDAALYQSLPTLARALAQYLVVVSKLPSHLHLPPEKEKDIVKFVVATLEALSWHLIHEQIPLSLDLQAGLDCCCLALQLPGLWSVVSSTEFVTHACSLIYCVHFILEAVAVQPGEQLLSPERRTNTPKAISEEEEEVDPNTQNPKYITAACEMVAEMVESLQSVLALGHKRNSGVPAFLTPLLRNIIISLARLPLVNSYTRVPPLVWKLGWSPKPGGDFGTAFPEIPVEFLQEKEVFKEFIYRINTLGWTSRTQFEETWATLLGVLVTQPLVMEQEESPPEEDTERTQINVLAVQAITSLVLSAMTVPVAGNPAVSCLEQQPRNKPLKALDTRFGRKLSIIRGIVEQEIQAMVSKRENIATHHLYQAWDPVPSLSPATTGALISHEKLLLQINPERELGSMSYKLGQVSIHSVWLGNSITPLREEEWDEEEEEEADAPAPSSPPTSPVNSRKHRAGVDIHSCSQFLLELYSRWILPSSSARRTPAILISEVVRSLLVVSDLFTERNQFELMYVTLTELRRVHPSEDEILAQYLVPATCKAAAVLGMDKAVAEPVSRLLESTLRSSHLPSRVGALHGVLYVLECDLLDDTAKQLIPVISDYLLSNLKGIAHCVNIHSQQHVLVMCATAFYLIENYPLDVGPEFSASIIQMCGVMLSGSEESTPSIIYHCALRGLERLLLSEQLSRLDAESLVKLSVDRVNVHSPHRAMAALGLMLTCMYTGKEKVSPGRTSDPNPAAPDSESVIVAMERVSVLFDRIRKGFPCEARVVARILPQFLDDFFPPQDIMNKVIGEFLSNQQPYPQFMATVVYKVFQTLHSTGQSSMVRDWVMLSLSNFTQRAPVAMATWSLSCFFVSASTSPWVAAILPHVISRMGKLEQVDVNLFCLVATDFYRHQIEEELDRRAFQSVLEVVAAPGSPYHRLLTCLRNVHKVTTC
# [13] = protection of motor neurons from glutamate death, cell-based, TUNEL DNA degradation staining, MNGlu (AID 1594; call rule not given here); settings: glutamate-induced death, at 1 µM, stronger effect = higher value
# [14] = enhancers of SMN2 over SMN1 splicing, cell-based, SMN2/SMN1 luciferase reporters (AID 1598; call rule not given here); settings: SMN2 vs SMN1 luciferase splicing reporter cells, at 10 µM; SMN1 luciferase ratio: measured here: SMN1 luciferase reporter average; SMN2 luciferase ratio: measured here: SMN2 luciferase reporter average, stronger effect = higher value; SMN2/SMN1 luciferase ratio: stronger effect = higher value
# [15] = measured here: combination with BGB at IC20, at 0.5 µM
# [16] = measured here: combination with cisplatin at IC20, at 0.5 µM
# [17] = measured here: combo with BGB at IC20, at 0.5 µM
# [18] = measured here: combo with cisplatin at IC20, at 0.5 µM
# [19] = measured here: inhibition with BGB combination, at 0.05 µM
# [20] = measured here: inhibition with cisplatin combination, at 0.05 µM
# [21] = measured here: combination with cisplatin, at 0.5 µM
# [22] = measured here: combination with cisplatin, at 5 µM
# [23] = BGB combination, concentration series, at 5 µM
# [24] = cisplatin combination, concentration series, at 5 µM
# [25] = measured here: combo with BGB IC20, at 0.5 µM
# [26] = measured here: combo with cisplatin IC20, at 0.5 µM
compound,measurement,setting,value
CCC(c1ccc(O)cc1)C(CC)c1ccc(O)cc1 (stereo not given),fluorescence slope change,[1],18% (inactive)
COc1ccc(-c2coc3cc(O)cc(O)c3c2=O)cc1,normalised LDH release,[2],1.03
CCn1nc(C(=O)O)c(=O)c2cc3c(cc21)OCO3,fluorescence slope change,[1],14.5% (inactive)
same,inhibition,[3]; at 0.5 µM,-51.5% (inactive)
same,inhibition,[3]; [15],-50.7%
same,inhibition,[3]; [16],-58%
same,inhibition,[4]; at 0.5 µM,-4.61% (inactive)
same,inhibition,[4]; [17],-9.5%
same,inhibition,[4]; [18],-2.73%
same,inhibition,[5]; at 0.5 µM,-2.26% (inactive)
same,inhibition,[5]; [19],-31.4%
same,inhibition,[5]; [20],-13.5%
same,inhibition,[6]; at 0.5 µM,-9.44% (inactive)
same,inhibition,[6]; [21],-16.5%
same,inhibition,[6]; [22],-17.7%
same,inhibition,[7]; [23],14%
same,inhibition,[7]; at 0.5 µM,-2.39% (inactive)
same,inhibition,[7]; [24],6.77%
same,inhibition,[8]; at 0.5 µM,10.8% (inactive)
same,inhibition,[8]; [25],8.46%
same,inhibition,[8]; [26],10.9%
C1CCc2nnnn2CC1,fluorescence slope change,[1],136% (active)
same,remaining activity,[9],117% (inactive)
O=C(CCc1ccc(O)cc1)c1c(O)cc(O)cc1O,SSMD,[10],2.09
same,cell count,[10],7280
same,plate-normalised HSF1 focus index,[10],1.13 (inactive)
O=c1c(O)c(-c2ccc(O)c(O)c2)oc2cc(O)ccc12,inhibition,[3]; at 0.5 µM,3.92% (inactive)
same,inhibition,[3]; [15],-8.68%
same,inhibition,[3]; [16],27.9%
same,inhibition,[4]; at 0.5 µM,-0.08% (inactive)
same,inhibition,[4]; [17],1.14%
same,inhibition,[4]; [18],-0.856%
same,inhibition,[5]; at 0.5 µM,3.05% (inactive)
same,inhibition,[5]; [19],1.82%
same,inhibition,[5]; [20],-4.79%
same,inhibition,[6]; at 0.5 µM,1.64% (inactive)
same,inhibition,[6]; [21],-4.17%
same,inhibition,[6]; [22],-0.986%
same,inhibition,[7]; [23],14.5%
same,inhibition,[7]; at 0.5 µM,1.05% (inactive)
same,inhibition,[7]; [24],19.6%
same,inhibition,[8]; at 0.5 µM,10.6% (inactive)
same,inhibition,[8]; [25],1.09%
same,inhibition,[8]; [26],26.6%
NC(N)=NC(N)=Nc1ccccc1,remaining activity,[9],119% (inactive)
O=C(/C=C/c1ccc(O)c(O)c1)OCCc1ccccc1,remaining activity,[9],122% (inactive)
same,fold fluorescence,[11],6.87 [at 175.9 µM] (inactive)
c1coc(CNc2ncnc3nc[nH]c23)c1,fluorescence slope change,[1],8.8% (inactive)
O=c1c(O)c(-c2ccc(O)cc2O)oc2cc(O)cc(O)c12,aggregation ratio,[12],0.704
O=C(/C=C/C=C/c1ccc2c(c1)OCO2)N1CCCCC1,fluorescence slope change,[1],92.2% (active)
COc1ccc2cc1Oc1ccc(cc1)C[C@H]1c3cc(c(OC)cc3CCN1C)Oc1c(OC)c(OC)cc3c1[C@H](C2)N(C)CC3,fold fluorescence,[11],5.71 [at 80.3 µM] (inactive)
c1ccc2c(Cc3c[nH]c4ccccc34)c[nH]c2c1,fold fluorescence,[11],4.77 (inactive)
Cc1cc(O)c2c(c1)C(=O)c1cccc(O)c1C2=O,SSMD,[10],1.91
same,cell count,[10],7380
same,plate-normalised HSF1 focus index,[10],1.07 (inactive)
CC(=O)N[C@@H](CC(=O)O)C(=O)N[C@@H](CCC(=O)O)C(=O)O (Ac-Asp-Glu-OH),remaining activity,[9],82.4% (inactive)
CC[C@H]1OC(=O)[C@H](C)[C@@H](O[C@H]2C[C@@](C)(OC)[C@@H](O)[C@H](C)O2)[C@H](C)[C@@H](O[C@@H]2O[C@H](C)C[C@H](N(C)C)[C@H]2O)[C@](C)(O)C[C@@H](C)C(=O)[C@H](C)[C@@H](O)[C@]1(C)O,fluorescence slope change,[1],76.3% (active)
C=C1c2c(Cl)ccc(O)c2C(O)=C2C(=O)[C@]3(O)C(O)=C(C(N)=O)C(=O)[C@@H](N(C)C)[C@@H]3[C@@H](O)[C@H]12,aggregation ratio,[12],0.703
Cc1cc(/C=C/c2ccc3cc(N(C)C)ccc3[n+]2C)c(C)n1-c1ccccc1,aggregation ratio,[12],0.715
CN1CCc2c(c3ccccc3n2Cc2ccccc2)C1,protection,[13],49% (active)
same,normalised LDH release,[2],0.901
NC(N)=NCCCCN=C(N)N,protection,[13],45% (active)
CC(C(=O)O)c1ccc(N2Cc3ccccc3C2=O)cc1 (stereo not given),SMN1 luciferase ratio,[14],0.71
same,SMN2/SMN1 luciferase ratio,[14],2.02 (active)
same,SMN2 luciferase ratio,[14],1.4
CN1CCc2cccc3c2C1Cc1ccc(O)c(O)c1-3 (stereo not given),normalised LDH release,[2],0.891
COc1c2ccoc2cc2oc(=O)ccc12,inhibition,[3]; at 0.5 µM,-46.9% (inactive)
same,inhibition,[3]; [15],-48%
same,inhibition,[3]; [16],-47.5%
same,inhibition,[4]; at 0.5 µM,-4.51% (inactive)
same,inhibition,[4]; [17],-4.11%
same,inhibition,[4]; [18],-2.34%
same,inhibition,[5]; at 0.5 µM,-2.25% (inactive)
same,inhibition,[5]; [19],-12.4%
same,inhibition,[5]; [20],-7.34%
same,inhibition,[6]; at 0.5 µM,-16.1% (inactive)
same,inhibition,[6]; [21],-10.7%
same,inhibition,[6]; [22],0.771%
same,inhibition,[7]; [23],5.68%
same,inhibition,[7]; at 0.5 µM,-4.34% (inactive)
same,inhibition,[7]; [24],13.5%
same,inhibition,[8]; at 0.5 µM,1.97% (inactive)
same,inhibition,[8]; [25],-6.42%
same,inhibition,[8]; [26],7.69%
CCCCN1CCCCC1C(=O)Nc1c(C)cccc1C (stereo not given),fluorescence slope change,[1],-6% (inactive)
COc1cc2ccc(=O)oc2cc1O,normalised LDH release,[2],0.874
CN(C)CCC(c1ccc(Br)cc1)c1ccccn1 (stereo not given),fluorescence slope change,[1],54.4% (active)
CC(C)Cn1c(=O)n(C)c(=O)c2[nH]cnc21,fold fluorescence,[11],4.08 [at 225 µM] (inactive)
COc1ccc([C@@H]2CC(=O)c3c(O)cc(O)cc3O2)cc1O,fluorescence slope change,[1],5.5% (inactive)
CC(C(=O)O)c1cccc(Oc2ccccc2)c1 (stereo not given),fluorescence slope change,[1],22.2% (inactive)
